From the supplement of paper PMC7366291
Where a name gives a salt, the structure may show the parent alone.

Test system: Danio rerio Tg(wt1b:EGFP) embryo, pronephros
Assay: fraction of imaged embryos annotated as normal kidney; higher = less nephrotoxic; extreme values may be limits of the assay
Conditions: 25 µM; exposure: 24-48 hpf
Outline: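 Zebrafish embryos carrying Tg(wt1b:EGFP) were dechorionated and exposed to 25 μM compound (0.5% DMSO) between 24 and 48 hpf at 28.5°C. Their pronephroi were imaged by widefield fluorescence, and each embryo was classed by hand from maximum projections. The measure is the fraction of embryos per treatment falling in the normal-kidney category.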

SMILES | fraction of imaged embryos annotated as normal kidney
Nc1nc(NC2CC2)c2ncn([C@H]3C=C[C@@H](CO)C3)c2n1 [Abacavir Sulfate] | 0.9
COc1cc(C(=O)NS(=O)(=O)c2ccccc2C)ccc1Cc1cn(C)c2ccc(NC(=O)OC3CCCC3)cc12 [Zafirlukast] | 1
Cn1c(=O)c2c(ncn2CC2OCCO2)n(C)c1=O [Doxofylline] | 0.917
COc1ccnc(C[S+]([O-])c2nc3cc(OC(F)F)ccc3[nH]2)c1OC (centres undefined) [Pantoprazole sodium] | 0.833
CCn1cc(C(=O)O)c(=O)c2ccc(C)nc21 [Nalidixic acid sodium salt] | 0.25
O=S(=O)(O)c1cc(O)ccc1O [Ethamsylate] | 0.917
CN(C)CCCN1c2ccccc2CCc2ccc(Cl)cc21 [Clomipramine hydrochloride] | 0.667
CC(=O)Nc1ccc(CC(=O)O)cc1 [Actarit] | 0.667
CC/C(=C(\c1ccccc1)c1ccc(OCCN(C)C)cc1)c1ccccc1 [Tamoxifen citrate] | 0.833
N=C(N)N/N=C/c1c(Cl)cccc1Cl [Guanabenz acetate] | 1
COc1cc2nc(N3CCN(C(=O)c4ccco4)CC3)nc(N)c2cc1OC [Prazosin hydrochloride] | 0.917
CC(C)[C@H]1CC[C@H](C(=O)N[C@H](Cc2ccccc2)C(=O)O)CC1 [Nateglinide] | 1
COc1ccc2c3c1O[C@H]1C[C@@H](O)C=C[C@@]31CCN(C)C2 [Galanthamine hydrobromide] | 0.917
Cn1c(=O)c2c(ncn2CC(O)CO)n(C)c1=O (centres undefined) [Diprophylline] | 0.667
